# Measured values taken from PubChem BioAssay (NCATS).
# “And” between values parts separate entries of the source, which are not always exact repeats. Identical values can stand only once. Inconclusive results are not listed. The source holds several records for some structures; these can differ, active in one and inactive in another. The source made the active and inactive calls. The call rests on the fitted dose curve; in most records, active means well fitted curve in the direction sought with a large enough effect; inconclusive means small, poorly fitted or top-dose-only effect, or another doubt; inactive means no such curve, though single readings can be large; an effect the other way counts as inactive or inconclusive.
# Assays:
# [1] = qHTS Screen of the MIPE 4.0 Collection Against Ewings Sarcoma (RDES) (AID 1259252); further: nearly all actives have a fitted effect of over 35% in size; further: potency means the concentration at half of the fitted maximal effect;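 on viability (percent of control): 100% = DMSO-treated cells and 0% = medium-only wells without cells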
# Summary of the method: (§1)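 After a 4 h attachment period in RPMI/5% FBS, cells were pin-dosed with test compounds; DMSO served as negative and 9.2 uM bortezomib (final) as positive control. Luminescent CellTiter-Glo signal at 48 h defined viability.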
# [2] = qHTS Screen of the MIPE 4.0 Collection Against Ewings Sarcoma (TC71) (AID 1259253); further: nearly all actives have a fitted effect of over 40% in size; further: potency means the concentration at half of the fitted maximal effect;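 on viability (% of DMSO): 100% = DMSO-treated cells and 0% = medium-only wells without cells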
# Summary of the method: as §1
# [3] = qHTS Screen of the MIPE 4.0 Collection Against Ewings Sarcoma (EW8) (AID 1259255); further: nearly all actives have a fitted effect of over 35% in size; further: potency means the concentration at half of the fitted maximal effect;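 on viability: 100% = DMSO-treated cells and 0% = medium-only wells without cells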
# Summary of the method: as §1
# [4] = qHTS Screen of the MIPE 4.0 Collection Against Ewings Sarcoma (TC32) (AID 1259256); further: nearly all actives have a fitted effect of over 45% in size; further: potency means the concentration at half of the fitted maximal effect;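 on viability (percent of control): 100% = DMSO-treated cells and 0% = medium-only wells without cells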
# Summary of the method: as §1
# [5] = Identifying Small Molecule Inhibitors of Pancreatic Cancer Stem Cells (A2780, Spheroid) (AID 1259357); details: Potency: A2780 spheroid viability;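 further: potency means the concentration at half of the fitted maximal effect; compound exposure lasted 48 h before the ATP luminescence read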
# Summary of the method: (§2)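 Viability is scored by CellTiter-Glo luminescence 48 h after dosing, expressed as percent activity against vehicle and no-cell references. Spheroid formats rely on cells cultured 14 days in stem cell media beforehand.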
# [6] = Identifying Small Molecule Inhibitors of Pancreatic Cancer Stem Cells (SN12C, Spheroid) (AID 1259360); details: Potency: SN12C spheroid viability; further: potency means the concentration at half of the fitted maximal effect
# Summary of the method: as §2
# [7] = Identifying Small Molecule Inhibitors of Pancreatic Cancer Stem Cells (A278, Adherent) (AID 1259361);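 further: viability read after 48 h compound exposure; nearly all actives have a fitted effect of over 35% in size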
# Summary of the method: (§3)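 Adherent (2D) versus sphere (3D) formats; spheres generated 14 d in SCM beforehand. Compound transferred by pin tool after 4 h, 48 h incubation, CellTiter-Glo endpoint.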
# [8] = P-glycoprotein substrates identified in KB-3-1 adenocarcinoma cell line, qHTS therapeutic library screen (AID 1346986); further: nearly all actives have a fitted effect of over 60% in size;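 further: potency means the concentration at half of the fitted maximal effect; potency is for cytotoxicity meaning loss of cell viability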
# Summary of the method: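 Dose-response cytotoxicity, KB-3-1 vs P-gp-high KB-8-5-11, no colchicine in assay medium. Read: CellTiter-Glo at 72 h.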
# [9] = NS1 protein of Zika virus - qHTS assay to identify small molecule inhibitors in human HEK 293 cells (AID 1347053); further: nearly all actives have a fitted effect of over 55% in size; further: potency means the concentration at half of the fitted maximal effect;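 on activity change, negative = inhibition: series mostly up to about 46 µM; plate controls were infected untreated cells for no effect and uninfected cells for full effect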
# Summary of the method: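 Compound-treated (1 h pre-infection) HEK 293 cells infected with ZIKV MR766, MOI = 0.5; after 24 h at 37 C, NS1 read by TR-FRET; data normalized to uninfected and infected controls.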
# [10] = Identifying Small Molecule Inhibitors of Pancreatic Cancer Stem Cells (Panc1, Spheroid) (AID 1259359);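 further: potency means the concentration at half of the fitted maximal effect; compound exposure lasted 48 h before reading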
# Summary of the method: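 Monolayer and spheroid cultures are compared. Spheroids form over 14 days in stem cell medium on hydrogel-coated low-attachment plates, then are exposed to compound for 48 h before CellTiter-Glo luminescence.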
# [11] = Identifying Small Molecule Inhibitors of Pancreatic Cancer Stem Cells (Panc1, Adherent) (AID 1259362); details: Potency: viability; further: potency means the concentration at half of the fitted maximal effect
# Summary of the method: as §3
# [12] = P-glycoprotein substrates identified in KB-8-5-11 adenocarcinoma cell line, qHTS therapeutic library screen (AID 1346987); further: nearly all actives have a fitted effect of over 65% in size; further: potency means the concentration at half of the fitted maximal effect
# Summary of the method: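 In this qHTS, P-gp-rich KB-8-5-11 cells received library compounds across a concentration range. Viability was quantified by luminescence after 72 h at 37 degree C.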
# [13] = qHTS assay for measurement of the activity of small molecule inhibitors on Zika virus induced Caspase-3 activity in human astrocytoma cells (AID 1224859);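 further: plate controls were ZIKV-infected untreated cells for no effect and uninfected cells for full effect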
# Summary of the method: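 Caspase activation in ZIKV-infected SNB-19 cells (2 FFU/cell, 6 h) measured by Caspase-Glo 3/7 luminescence after 30 min RT; compound pre-incubated 1 h; normalised to uninfected and infected controls.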
# [14] = Identifying Small Molecule Inhibitors of Pancreatic Cancer Stem Cells (SN12C, Adherent) (AID 1259358);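 further: potency means the concentration at half of the fitted maximal effect; cell survival measured after 48 h of compound exposure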
# Summary of the method: as §3
compound,measurement,setting,value
CN(c1ncccc1CNc1nc(Nc2ccc3c(c2)CC(=O)N3)ncc1C(F)(F)F)S(C)(=O)=O,Potency,[1],11.8 µM (active)
same,Potency,[2],5.9 µM (active)
same,Potency,[3],8.33 µM (active)
same,Potency,[4],10.5 µM (active)
same,Potency,[5],5.26 µM (active)
same,Potency,[6],20.9 µM (active)
same,IC50 (viability decrease),[7],2.96 µM (active)
same,Potency,[8],5.17 µM (active)
same,Potency,[9],11.8 µM (active)
COC(=O)[C@]12CCC(C)(C)C[C@@H]1[C@@H]1C(=O)C=C3[C@@]4(C)C=C(C#N)C(=O)C(C)(C)[C@@H]4CC[C@@]3(C)[C@]1(C)CC2,Potency,[1],0.372 µM (active)
same,Potency,[2],0.264 µM (active)
same,Potency,[3],0.296 µM (active)
same,Potency,[4],0.118 µM (active)
same,Potency,[5],1.32 µM (active)
same,Potency,[10],1.18 µM (active)
same,Potency,[6],2.35 µM (active)
same,IC50 (viability decrease),[7],1.05 µM (active)
same,Potency,[11],2.96 µM (active)
same,Potency,[12],743 nM (active)
same,Potency,[9],1.32 µM (active)
CC(C)c1cc(C(=O)N2Cc3ccc(CN4CCN(C)CC4)cc3C2)c(O)cc1O,Potency,[13],inactive
same,Potency,[2],0.235 µM (active)
same,Potency,[3],0.372 µM (active)
same,Potency,[4],0.209 µM (active)
same,Potency,[12],92 nM (active)
CCC[C@H](NC(=O)C(C#N)=Cc1cccc(Br)n1)c1ccccc1,Potency,[13],inactive
same,Potency,[2],7.43 µM (active)
same,Potency,[3],6.62 µM (active)
same,Potency,[4],7.43 µM (active)
same,IC50 (viability decrease),[7],26.4 µM (active)
same,Potency,[11],20.9 µM (active)
same,Potency,[9],14.8 µM (active)
Nc1nc(Nc2ccc(S(N)(=O)=O)cc2)nn1C(=O)c1c(F)cccc1F,Potency,[13],inactive
same,Potency,[2],5.26 µM (active)
same,Potency,[3],8.33 µM (active)
same,Potency,[4],7.43 µM (active)
same,Potency,[5],4.18 µM (active)
same,IC50 (viability decrease),[7],2.64 µM (active)
same,Potency,[12],10.5 µM (active) and 7.31 µM (active)
same,Potency,[9],18.7 µM (active)
CN1CCN(c2ccc3nc(-c4c(N)c5c(F)cccc5[nH]c4=O)[nH]c3c2)CC1,Potency,[2],11.8 µM (active)
same,Potency,[4],14.8 µM (active)
same,Potency,[6],6.62 µM (active)
same,IC50 (viability decrease),[7],3.32 µM (active)
same,Potency,[11],33.2 µM (active)
same,Potency,[8],5.17 µM (active)
same,Potency,[12],2.64 µM (active) and 8.2 µM (active)
Cc1cccc(C=NNc2cc(N3CCOCC3)nc(OCCc3ccccn3)n2)c1,Potency,[2],16.6 µM (active)
same,Potency,[3],16.6 µM (active)
same,Potency,[4],5.26 µM (active)
same,Potency,[10],23.5 µM (active)
same,Potency,[9],23.5 µM (active)
C[C@@H](Oc1cc(-c2cnn(C3CCNCC3)c2)cnc1N)c1c(Cl)ccc(F)c1Cl,Potency,[1],16.6 µM (active)
same,Potency,[2],14.8 µM (active)
same,Potency,[4],4.18 µM (active)
same,Potency,[14],18.7 µM (active)
same,Potency,[6],20.9 µM (active)
same,IC50 (viability decrease),[7],4.18 µM (active)
same,Potency,[12],13.2 µM (active) and 16.4 µM (active) and 11.6 µM (active)
COc1ccc2c(c1)CC[C@@H](CN(C)CC(=O)O)[C@H]2c1ccccc1,Potency,[1],2.35 µM (active)
same,Potency,[2],3.72 µM (active)
same,Potency,[3],2.35 µM (active)
same,Potency,[4],2.35 µM (active)
same,Potency,[6],inactive
same,Potency,[12],1.66 µM (active) and inactive
CCn1cc(-c2ccnc3[nH]c(-c4cccc(CN(C)C)c4)cc23)c(-c2ccc(NC(=O)N(C)C)cc2)n1,Potency,[2],3.72 µM (active)
same,Potency,[3],0.0469 µM (active)
same,Potency,[4],0.0469 µM (active)
COc1cc(OC2CCN(C)CC2)ccc1Nc1ncc2c(n1)n(C1CCCC1)c(=O)n2C,Potency,[1],9.35 µM (active)
same,Potency,[2],4.69 µM (active)
same,Potency,[3],7.43 µM (active)
same,Potency,[4],4.69 µM (active)
same,Potency,[14],16.6 µM (active)
same,Potency,[6],20.9 µM (active)
same,Potency,[11],2.96 µM (active)
same,Potency,[12],3720 nM (active)
O=C(Nc1cn[nH]c1-c1nc2ccc(CN3CCOCC3)cc2[nH]1)NC1CC1,Potency,[1],3.72 µM (active)
same,Potency,[2],7.43 µM (active)
same,Potency,[3],0.0332 µM (active)
same,Potency,[4],0.0662 µM (active)
same,Potency,[8],1.16 µM (active)
same,Potency,[9],9.35 µM (active)
Cc1cc(Nc2cc(N3CCN(C)CC3)nc(Sc3ccc(NC(=O)C4CC4)cc3)n2)n[nH]1,Potency,[1],3.72 µM (active)
same,Potency,[2],6.62 µM (active)
same,Potency,[4],1.18 µM (active)
same,Potency,[6],inactive
same,Potency,[8],0.231 µM (active)
same,Potency,[9],9.35 µM (active)
CCOC(=O)C1=C(C)NC2=C(C(=O)CC(C)(C)C2)C1c1ccc(-c2ccccc2)cc1 (stereo not given),Potency,[1],26.4 µM (active)
same,Potency,[2],26.4 µM (active)
same,Potency,[3],29.6 µM (active)
same,Potency,[4],23.5 µM (active)
same,Potency,[8],inactive
same,Potency,[12],inactive and 23.1 µM (active)
same,Potency,[9],10.5 µM (active)
Cc1cc(Nc2cc(CN3CCOCC3)c3nc(C)c(Cc4ccc(Cl)cc4F)n3n2)n[nH]1,Potency,[1],16.6 µM (active)
same,Potency,[2],14.8 µM (active)
same,Potency,[3],3.32 µM (active)
same,Potency,[4],3.72 µM (active)
same,Potency,[12],13.2 µM (active) and 16.4 µM (active)
Nc1ncnc2c1c(-c1cnc3[nH]ccc3c1)nn2C1CCCC1,Potency,[1],0.469 µM (active)
same,Potency,[2],0.662 µM (active)
same,Potency,[3],2.09 µM (active)
same,Potency,[4],1.05 µM (active)
same,Potency,[12],590 nM (active) and 2.06 µM (active)
same,Potency,[9],16.6 µM (active)
CNC(=O)c1c(F)cccc1Nc1nc(Nc2cc3c(cc2OC)CCN3C(=O)CN(C)C)nc2[nH]ccc12,Potency,[2],20.9 µM (active)
same,Potency,[3],7.43 µM (active)
same,Potency,[4],1.32 µM (active)
same,Potency,[9],inactive
C=C1C(=CC=C2CCC[C@]3(C)[C@@H]([C@H](C)C=C[C@H](C)C(C)C)CC[C@@H]23)C[C@@H](O)C[C@@H]1O,Potency,[1],0.332 µM (active)
same,Potency,[2],0.743 µM (active)
same,Potency,[3],2.35 µM (active)
same,Potency,[4],0.833 µM (active)
same,Potency,[6],inactive
same,Potency,[11],26.4 µM (active)
same,Potency,[8],inactive
same,Potency,[12],inactive
same,Potency,[9],inactive
COc1ccc(CC2c3cc(OC)c(OC)cc3CC[N+]2(C)CCC(=O)OCCCCCOC(=O)CC[N+]2(C)CCc3cc(OC)c(OC)cc3C2Cc2ccc(OC)c(OC)c2)cc1OC (stereo not given),viability (percent of control),[1],121% [at 5.15 µM] (inactive)
same,viability (% of DMSO),[2],110% [at 5.15 µM] (inactive)
same,viability,[3],117% [at 5.15 µM] (inactive)
same,viability (percent of control),[4],123% [at 5.15 µM] (inactive)
same,Potency,[12],inactive
same,"activity change, negative = inhibition",[9],-9.69% [at 9.2 µM] (inactive)
